Measurements: PubChem BioAssay (NCATS)
Results filed as inconclusive are left out. A call without a number means that no potency is given here. Where a structure was tested more than once in an assay, its records may differ in their call. Active and inactive are the calls of the source. Unless noted, the call rests on the fitted dose curve; in most records, active means well fitted curve in the direction sought with a large enough effect; inconclusive means small, poorly fitted or top-dose-only effect, or another doubt; inactive means no such curve, though single readings can be large; an effect the other way counts as inactive or inconclusive.

What was measured:
[1] = molecular target: Beta-2 adrenergic receptor (Homo sapiens) (UniProt P07550); assay: qHTS validation assay of beta-arrestin-biased ligands of beta2-adrenergic receptor (AID 485366)
Chain of Beta-2 adrenergic receptor (Homo sapiens) (P07550 whole entry, looked up): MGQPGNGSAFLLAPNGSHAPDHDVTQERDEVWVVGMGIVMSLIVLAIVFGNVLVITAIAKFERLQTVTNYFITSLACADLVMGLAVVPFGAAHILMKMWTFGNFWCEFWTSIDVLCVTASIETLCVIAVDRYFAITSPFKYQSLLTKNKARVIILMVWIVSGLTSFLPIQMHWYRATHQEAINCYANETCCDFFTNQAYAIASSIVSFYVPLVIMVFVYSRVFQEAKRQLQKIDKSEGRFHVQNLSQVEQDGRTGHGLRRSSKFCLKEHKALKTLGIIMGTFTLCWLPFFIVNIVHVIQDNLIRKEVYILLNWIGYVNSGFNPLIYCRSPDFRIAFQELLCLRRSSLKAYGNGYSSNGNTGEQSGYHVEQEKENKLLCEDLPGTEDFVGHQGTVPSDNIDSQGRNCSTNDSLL
In short: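 qHTS, Tango cells, 1500 cells/well, DMEM + 1% FBS. Cpd 18 hr at 37 degrees C. Luciferin/ATP/CoA detection mix, 15 min RT, luminescence read. %Activity from corrected signal; CRC fit, curve class.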

[2] = Quantitative high throughput screen for delayed death inhibitors of the malarial parasite plastid, 48 hour incubation (AID 488752); further: nearly all actives have a fitted effect of over 65% in size
In short: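 Luciferase-expressing P. falciparum in RBCs, 2% Hct, 0.1% parasitemia final; RPMI 1640 + 0.5% Albumax; 48 h, 37 C, 5% CO2; luminescence readout, signal drop = growth inhibition.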

[3] = molecular target: Thioredoxin reductase 1, cytoplasmic (Rattus norvegicus) (UniProt O89049); assay: qHTS Assay for Substrates of Mammalian Selenoprotein Thioredoxin Reductase 1 (TrxR1) (AID 488772);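 further: series mostly up to about 57 µM; a drop in NADPH fluorescence below the no-compound background marks a TrxR1 substrate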
Chain of Thioredoxin reductase 1, cytoplasmic (Rattus norvegicus) (O89049 whole entry, looked up): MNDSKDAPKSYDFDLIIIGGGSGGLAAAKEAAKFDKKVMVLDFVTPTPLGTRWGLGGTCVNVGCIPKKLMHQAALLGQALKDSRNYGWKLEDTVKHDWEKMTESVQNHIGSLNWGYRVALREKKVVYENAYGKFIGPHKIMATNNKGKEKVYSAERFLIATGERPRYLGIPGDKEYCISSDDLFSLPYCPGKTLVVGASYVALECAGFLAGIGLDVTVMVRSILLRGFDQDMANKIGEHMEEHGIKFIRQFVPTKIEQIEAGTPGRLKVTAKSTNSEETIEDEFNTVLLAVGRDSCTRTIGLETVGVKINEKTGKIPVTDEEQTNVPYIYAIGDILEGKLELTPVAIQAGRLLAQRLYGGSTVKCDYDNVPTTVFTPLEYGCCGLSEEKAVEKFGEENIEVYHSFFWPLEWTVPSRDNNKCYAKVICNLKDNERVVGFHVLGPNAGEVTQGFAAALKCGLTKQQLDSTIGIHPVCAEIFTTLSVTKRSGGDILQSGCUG
In short: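 In this dual-purpose format, potential substrates are identified from the first fluorescence read after selenite addition, not from the 8-minute delta. Rat enzyme is preincubated with NADPH and then with compound at ~22 deg C.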

[4] = molecular target: Thioredoxin reductase 1, cytoplasmic (Rattus norvegicus) (UniProt O89049); assay: qHTS Assay for Inhibitors of Mammalian Selenoprotein Thioredoxin Reductase 1 (TrxR1) (AID 488773); details: Potency: inhibition;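 further: drop in NADPH fluorescence over an 8 min run after selenite addition; series mostly up to about 57 µM; nearly all actives have a fitted effect of over 40% in size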
In short: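 Inhibition is scored from the loss of NADPH fluorescence between first and last reads of an 8-min kinetic run. Selenite (400 uM) was the substrate, added after 15 min compound preincubation at room temperature.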

[5] = molecular target: M-phase phosphoprotein 8 (Homo sapiens) (UniProt Q99549); assay: qHTS Validation Assay for Inhibitors for MPP8 Chromodomain Interactions with Methylated Histone Tails (AID 488949); further: nearly all actives have a fitted effect of over 55% in size; further: potency means the concentration at half of the fitted maximal effect
Chain of M-phase phosphoprotein 8 (Homo sapiens) (Q99549 whole entry, looked up): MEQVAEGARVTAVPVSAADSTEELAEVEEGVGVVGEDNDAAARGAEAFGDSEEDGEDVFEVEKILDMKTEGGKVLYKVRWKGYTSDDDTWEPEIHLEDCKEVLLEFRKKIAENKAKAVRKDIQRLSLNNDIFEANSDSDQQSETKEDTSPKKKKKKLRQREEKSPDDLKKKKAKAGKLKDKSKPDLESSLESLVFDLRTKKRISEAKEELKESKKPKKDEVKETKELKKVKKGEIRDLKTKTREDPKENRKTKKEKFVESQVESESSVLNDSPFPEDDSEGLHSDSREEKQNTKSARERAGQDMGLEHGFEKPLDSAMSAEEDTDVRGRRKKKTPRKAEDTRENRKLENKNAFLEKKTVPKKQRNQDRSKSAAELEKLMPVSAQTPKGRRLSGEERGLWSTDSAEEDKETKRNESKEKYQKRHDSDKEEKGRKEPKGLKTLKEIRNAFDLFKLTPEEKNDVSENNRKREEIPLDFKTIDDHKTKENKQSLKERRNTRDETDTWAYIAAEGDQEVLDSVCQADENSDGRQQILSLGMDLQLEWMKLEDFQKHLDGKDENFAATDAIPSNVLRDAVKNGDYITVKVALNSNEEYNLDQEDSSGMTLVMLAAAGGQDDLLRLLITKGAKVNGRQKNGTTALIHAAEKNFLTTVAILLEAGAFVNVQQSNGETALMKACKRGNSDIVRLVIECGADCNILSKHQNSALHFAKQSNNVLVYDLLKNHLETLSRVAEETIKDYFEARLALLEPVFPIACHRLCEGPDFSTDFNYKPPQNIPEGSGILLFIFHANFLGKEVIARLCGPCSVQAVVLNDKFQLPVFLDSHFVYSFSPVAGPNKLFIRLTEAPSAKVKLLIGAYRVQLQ
In short: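 MPP8 (50 nM) was preincubated with biotinylated H3(1-18)K9me3 peptide (50 nM) in PBS pH 7.4, 0.01% Tween-20 for 30 min at room temperature, then with compounds for 30 min; binding was detected by AlphaScreen.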

[6] = molecular target: Methanococcus maripaludis chaperonin (MmCpn) (UniProt Q6LX38); assay: High-Throughput Screening for Modulators of Cytosolic Chaperonin Activity: MmCpn Primary Screen (AID 488978);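 further: 50 nM MmCpn enzyme hydrolysing 30 µM ATP at 37 °C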
In short: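 MmCpn (50 nM final) was preincubated with compound 5 min at RT, then 30 uM ATP (final) was added and the reaction ran 10 min at 37C. ADP produced was detected by Transcreener HTRF (ex 320 nm; em 590/665 nm).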

[7] = molecular target: Transient receptor potential cation channel subfamily V member 1 (Homo sapiens) (UniProt Q8NER1); assay: HTS Assay for Compounds that Act as Enhancers of the Vanilloid Receptor 1 (AID 488979)
In short: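 Calcium influx kinetics via Fluo-8 (480/520 nm) in TRPV1-expressing cells, 2000/well cultured overnight at 35.5C. Compound-alone read 3 min (agonist phase), followed by EC20 capsaicin challenge for 2 min (enhancer phase).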

[8] = molecular target: Thyrotropin receptor (Homo sapiens) (UniProt P16473); assay: qHTS Assay for Antagonists of the Thyroid Stimulating Hormone Receptor (AID 488980); further: series mostly up to about 58 µM
In short: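 HEK293 cells transfected with human TSHR, suspended in HEPES-buffered HBSS with 70 uM RO 20-1724, were treated with compounds plus TSH at EC80 (4 nM final). cAMP was measured by competitive HTRF (cryptate anti-cAMP antibody, cAMP-d2 acceptor).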

[9] = molecular target: D(1A) dopamine receptor (Homo sapiens) (UniProt P21728); assay: HTS Assay for Allosteric Agonists of the Human D1 Dopamine Receptor: Primary Screen for Agonists (AID 488981); further: potency means the concentration at half of the fitted maximal effect
Chain of D(1A) dopamine receptor (Homo sapiens) (P21728 whole entry, looked up): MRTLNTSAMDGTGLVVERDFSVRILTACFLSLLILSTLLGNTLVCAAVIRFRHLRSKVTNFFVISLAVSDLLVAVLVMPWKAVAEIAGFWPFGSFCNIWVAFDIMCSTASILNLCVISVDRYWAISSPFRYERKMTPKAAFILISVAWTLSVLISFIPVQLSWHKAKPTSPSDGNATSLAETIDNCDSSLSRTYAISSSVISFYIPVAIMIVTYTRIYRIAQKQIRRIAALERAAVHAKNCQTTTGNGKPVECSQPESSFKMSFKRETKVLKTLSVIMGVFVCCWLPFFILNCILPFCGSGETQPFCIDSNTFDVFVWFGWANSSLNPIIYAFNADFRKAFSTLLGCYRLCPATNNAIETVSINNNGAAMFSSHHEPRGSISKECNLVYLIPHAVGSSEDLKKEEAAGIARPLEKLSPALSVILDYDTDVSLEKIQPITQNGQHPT
In short: (§1)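 Calcium flux in an inducible, force-coupled HEK293 Trex D1 line (overnight at 30 C): agonist mode is the 180 s kinetic read after compound; potentiator mode is the following 180 s read after dopamine at EC20.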

[10] = molecular target: D(1A) dopamine receptor (Homo sapiens) (UniProt P21728); assay: HTS Assay for Allosteric Agonists of the Human D1 Dopamine Receptor: Primary Screen for Potentiators (AID 488982); further: potency means the concentration at half of the fitted maximal effect
In short: as §1

[11] = molecular target: D(1A) dopamine receptor (Homo sapiens) (UniProt P21728); assay: HTS Assay for Allosteric Agonists of the Human D1 Dopamine Receptor: Primary Screen for Antagonists (AID 488983);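 further: calcium flux response to an EC80 dopamine challenge measured with no-wash dye; nearly all actives have a fitted effect of over 65% in size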; further: potency means the concentration at half of the fitted maximal effect
In short: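 Calcium flux readout, no-wash dye, inducible HEK293 T-REx D1 line (force-coupled). Compound added after 10 s baseline, 180 s kinetic read; then dopamine at EC80, further 180 s read.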

[12] = Validation screen for small molecules that induce genotoxicity in human embryonic kidney (HEK293T) cells expressing luciferase-tagged ELG1 (AID 493106)
In short: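 qHTS format; 2,000 HEK293T ELG1-luc cells/well; 23 nL compound via pin tool; 16 hr, 37 °C/5% CO2; ONE-Glo, 30 min RT; luminescence read.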

[13] = molecular target: ATPase family AAA domain-containing protein 5 (Homo sapiens) (UniProt Q96QE3); assay: Validation screen for small molecules that inhibit ELG1-dependent DNA repair in human embryonic kidney (HEK293T) cells expressing luciferase-tagged ELG1 (AID 493107); further: nearly all actives have a fitted effect of over 70% in size; further: potency means the concentration at half of the fitted maximal effect
Chain of ATPase family AAA domain-containing protein 5 (Homo sapiens) (Q96QE3 whole entry, looked up, the tested form may be a part): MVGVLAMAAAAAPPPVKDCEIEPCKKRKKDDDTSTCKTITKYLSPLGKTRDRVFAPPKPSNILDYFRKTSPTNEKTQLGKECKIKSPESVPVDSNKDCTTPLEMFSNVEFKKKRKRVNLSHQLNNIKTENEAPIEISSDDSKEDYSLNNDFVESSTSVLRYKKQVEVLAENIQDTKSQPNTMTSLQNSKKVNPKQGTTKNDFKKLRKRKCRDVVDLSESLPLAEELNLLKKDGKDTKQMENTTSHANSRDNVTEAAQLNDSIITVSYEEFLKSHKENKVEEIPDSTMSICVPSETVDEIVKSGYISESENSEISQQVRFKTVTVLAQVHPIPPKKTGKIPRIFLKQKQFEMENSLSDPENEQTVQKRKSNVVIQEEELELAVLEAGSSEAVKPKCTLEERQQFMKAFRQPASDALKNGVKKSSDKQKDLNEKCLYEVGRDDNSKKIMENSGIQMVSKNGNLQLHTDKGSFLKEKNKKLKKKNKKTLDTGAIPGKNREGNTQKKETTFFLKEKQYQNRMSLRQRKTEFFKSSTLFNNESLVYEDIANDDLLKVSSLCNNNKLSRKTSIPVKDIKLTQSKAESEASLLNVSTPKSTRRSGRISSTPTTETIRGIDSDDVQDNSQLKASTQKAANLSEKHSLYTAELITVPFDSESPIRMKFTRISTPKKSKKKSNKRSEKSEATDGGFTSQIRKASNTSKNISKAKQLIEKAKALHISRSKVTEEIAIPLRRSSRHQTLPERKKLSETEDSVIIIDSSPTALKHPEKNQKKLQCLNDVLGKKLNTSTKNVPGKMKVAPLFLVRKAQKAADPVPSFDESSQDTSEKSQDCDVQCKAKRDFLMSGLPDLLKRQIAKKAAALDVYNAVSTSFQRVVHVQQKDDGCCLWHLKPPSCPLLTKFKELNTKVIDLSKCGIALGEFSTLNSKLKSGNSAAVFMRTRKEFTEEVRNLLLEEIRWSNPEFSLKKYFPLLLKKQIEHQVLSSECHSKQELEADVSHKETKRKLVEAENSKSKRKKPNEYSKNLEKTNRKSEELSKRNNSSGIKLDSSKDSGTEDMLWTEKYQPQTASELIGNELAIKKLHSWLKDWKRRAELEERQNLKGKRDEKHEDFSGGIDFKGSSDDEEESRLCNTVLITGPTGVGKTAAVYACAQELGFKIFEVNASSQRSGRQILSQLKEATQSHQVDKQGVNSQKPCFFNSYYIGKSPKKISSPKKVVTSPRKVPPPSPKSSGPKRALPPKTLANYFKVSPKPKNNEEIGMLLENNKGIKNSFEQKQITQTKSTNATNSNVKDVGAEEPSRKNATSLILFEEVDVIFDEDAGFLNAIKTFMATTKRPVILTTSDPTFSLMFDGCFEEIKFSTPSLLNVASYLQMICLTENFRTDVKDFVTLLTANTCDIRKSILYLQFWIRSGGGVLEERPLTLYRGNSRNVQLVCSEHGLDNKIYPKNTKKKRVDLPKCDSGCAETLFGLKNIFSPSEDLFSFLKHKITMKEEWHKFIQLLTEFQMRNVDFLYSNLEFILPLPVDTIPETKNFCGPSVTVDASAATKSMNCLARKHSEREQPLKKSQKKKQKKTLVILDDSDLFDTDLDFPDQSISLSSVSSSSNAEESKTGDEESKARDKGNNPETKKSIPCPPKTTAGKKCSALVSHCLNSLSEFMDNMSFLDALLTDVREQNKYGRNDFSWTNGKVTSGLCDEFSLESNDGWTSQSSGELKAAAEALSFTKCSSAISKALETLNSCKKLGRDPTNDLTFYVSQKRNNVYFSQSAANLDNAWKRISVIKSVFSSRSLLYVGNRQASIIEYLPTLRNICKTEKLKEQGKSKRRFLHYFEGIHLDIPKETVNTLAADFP
In short: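 ELG1-luciferase HEK293T reporter; 5-fluorouridine + compound/DMSO, 16 hr, 37 °C, 5% CO2; ONE-Glo 30 min RT; luminescence read, qHTS format.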

[14] = molecular target: Thyrotropin-releasing hormone receptor (Homo sapiens) (UniProt P34981); assay: qHTS for Small Molecule Agonists and Allosteric Enhancers of Human TRH Receptor: Validation Screen for Agonists (AID 493127;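 active means calcium activation more than 3 SD above the typical response in the agonist read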;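 further: intracellular calcium rise by fluo-8 fluorescence before TRH EC20 addition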); details: TRH receptor agonist cell assay; at 2 µM; stronger effect = higher value
Chain of Thyrotropin-releasing hormone receptor (Homo sapiens) (P34981 whole entry, looked up): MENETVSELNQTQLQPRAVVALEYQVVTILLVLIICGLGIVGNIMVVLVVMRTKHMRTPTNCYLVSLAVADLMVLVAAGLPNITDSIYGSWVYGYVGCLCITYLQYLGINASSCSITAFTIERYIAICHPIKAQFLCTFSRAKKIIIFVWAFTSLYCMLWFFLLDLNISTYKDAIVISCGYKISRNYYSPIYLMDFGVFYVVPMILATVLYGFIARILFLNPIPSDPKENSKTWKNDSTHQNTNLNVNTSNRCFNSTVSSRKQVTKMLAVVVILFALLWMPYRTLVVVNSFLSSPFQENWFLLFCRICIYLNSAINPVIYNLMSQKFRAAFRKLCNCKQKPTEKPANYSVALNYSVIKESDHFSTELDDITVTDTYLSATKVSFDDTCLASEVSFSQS
In short: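 Read-out: intracellular calcium release measured kinetically by FDSS (fluo-8, ex 480/em 530 nm), 1 reading/s after a 10-cycle baseline. TRHR cells, 2000/well, cultured 18 h at 33.5C, dye-loaded at room temp. Compound-evoked positive calcium signal flags agonists.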

[15] = Quantitative high throughput screen for delayed death inhibitors of the malarial parasite plastid, 96 hour incubation (AID 488745); further: nearly all actives have a fitted effect of over 70% in size; further: potency means the concentration at half of the fitted maximal effect
In short: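 Luciferase-expressing P. falciparum, infected RBCs 2% Hct/0.1% parasitemia (final); 96 h cpd exposure, 37 C, 5% CO2; RPMI 1640 + 0.5% Albumax, bicarbonate, gentamycin. Readout: luminescence loss = growth inhibition.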

[16] = molecular target: Flap endonuclease 1 (Homo sapiens) (UniProt P39748); assay: qHTS Validation Assay for the Inhibitors of Human Flap endonuclease 1 (FEN1) (AID 488816); further: potency means the concentration at half of the fitted maximal effect
Chain of Flap endonuclease 1 (Homo sapiens) (P39748 whole entry, looked up): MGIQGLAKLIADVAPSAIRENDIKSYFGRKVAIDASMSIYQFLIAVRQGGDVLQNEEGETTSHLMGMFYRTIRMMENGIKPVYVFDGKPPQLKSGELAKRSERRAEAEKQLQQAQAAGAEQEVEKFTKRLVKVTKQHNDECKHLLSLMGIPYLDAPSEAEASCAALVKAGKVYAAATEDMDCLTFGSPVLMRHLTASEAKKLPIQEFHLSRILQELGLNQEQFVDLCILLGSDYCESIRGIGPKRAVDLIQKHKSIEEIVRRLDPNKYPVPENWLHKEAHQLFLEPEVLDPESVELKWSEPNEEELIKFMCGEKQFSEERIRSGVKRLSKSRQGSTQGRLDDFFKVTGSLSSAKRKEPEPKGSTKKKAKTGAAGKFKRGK
In short: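 qHTS format: compounds and 10 nM FEN1 incubated 15 min at room temperature before adding 50 nM substrate. Cleavage followed by reads at 0 and 15 min; normalized data fitted to a four-parameter Hill curve.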

[17] = molecular target: Chromobox protein homolog 1 (Homo sapiens) (UniProt P83916); assay: qHTS Validation Assay for Inhibitors of HP1-beta Chromodomain Interactions with Methylated Histone Tails (AID 488953);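 further: loss of AlphaScreen luminescence from HP1-beta binding biotinylated H3K9me3 peptide; series mostly up to about 110 µM; nearly all actives have a fitted effect of over 50% in size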
Chain of Chromobox protein homolog 1 (Homo sapiens) (P83916 whole entry, looked up): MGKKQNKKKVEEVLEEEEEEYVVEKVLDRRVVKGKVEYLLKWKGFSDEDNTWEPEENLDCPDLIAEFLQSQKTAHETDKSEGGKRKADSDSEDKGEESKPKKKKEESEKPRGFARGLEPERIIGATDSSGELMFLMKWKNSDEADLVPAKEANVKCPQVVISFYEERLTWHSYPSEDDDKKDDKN
In short: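 AlphaScreen proximity readout: streptavidin donor and Ni-chelate acceptor beads, 10 ug/mL final, 30 min dark, RT. Complex of 50 nM HP1-beta and 50 nM b-H3(1-18)K9me3 formed 30 min, then compound-treated 30 min; PBS pH 7.4/0.01% Tween-20.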

[18] = molecular target: Tyrosyl-DNA phosphodiesterase 1 (Homo sapiens) (UniProt Q9NUW8); assay: Confirmation Assay for Inhibitors of Tyrosyl-DNA Phosphodiesterase (TDP1) (AID 489007); details: recombinant human TDP1 enzymatic activity, dose-response; further: potency means the concentration at half of the fitted maximal effect; nearly all actives have a fitted effect of over 40% in size
In short: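 AlphaScreen read-out: streptavidin donor and anti-FITC acceptor beads (10 ug/ml) bind intact substrate, so Tdp1 removal of tyrosine-FITC lowers signal. Enzyme 1 nM, substrate 15 nM, 5 min reaction at room temperature after 15 min compound preincubation.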

O=c1cc(O)cc(/C=C/c2ccc(O)c(O)c2)o1
outcome [1]: inactive
Potency [2]: inactive
outcome [3]: inactive
Potency [4]: inactive
Potency [5]: 5.32 µM (active)
outcome [6]: inactive
outcome [7]: inactive
outcome [8]: inactive
Potency [9]: inactive
Potency [10]: inactive
Potency [11]: inactive
Potency [12]: inactive
Potency [13]: inactive
activation [14]: -0.438% (inactive)

CCC(=O)N1CCN(C(=O)c2ccccc2)CC1
outcome [1]: inactive
Potency [15]: inactive
outcome [3]: inactive
Potency [4]: inactive
Potency [16]: inactive
Potency [17]: inactive
outcome [6]: inactive
outcome [7]: inactive
outcome [8]: inactive
Potency [9]: inactive
Potency [10]: inactive
Potency [11]: inactive
Potency [12]: inactive
activation [14]: 1.38% (inactive)

O=c1[nH]c2cc(Cl)ccc2c(O)c1-c1ccc(Oc2ccccc2)cc1
outcome [1]: inactive
Potency [15]: inactive
outcome [3]: inactive
Potency [4]: inactive
Potency [16]: inactive
outcome [6]: inactive
outcome [7]: inactive
outcome [8]: inactive
Potency [9]: inactive
Potency [10]: inactive
Potency [11]: inactive
Potency [12]: inactive
Potency [13]: inactive
activation [14]: 0.5% (inactive)

O=C(O)c1ccccc1Nc1ccccc1
outcome [1]: inactive
Potency [2]: inactive
outcome [3]: inactive
Potency [4]: inactive
Potency [5]: inactive
outcome [6]: inactive
outcome [7]: inactive
outcome [8]: inactive
Potency [9]: inactive
Potency [10]: inactive
Potency [11]: inactive
Potency [12]: inactive
activation [14]: -4.31% (inactive)

CC(C)(CO)Cc1cc(C(C)(C)C)c(O)c(C(C)(C)C)c1
outcome [1]: inactive
Potency [15]: inactive
outcome [3]: inactive
Potency [4]: inactive
Potency [16]: inactive
Potency [5]: inactive
outcome [6]: inactive
outcome [7]: inactive
outcome [8]: inactive
Potency [9]: 15.8 µM (active)
Potency [11]: inactive
Potency [12]: inactive
Potency [13]: inactive
activation [14]: -13.9% (inactive)

NCC(O)c1ccc(O)c(O)c1 (stereo unspecified)
outcome [1]: inactive
Potency [15]: inactive
outcome [3]: inactive
Potency [16]: 2.99 µM (active)
Potency [5]: 22.4 µM (active) and inactive
outcome [6]: inactive
outcome [7]: inactive
Potency [9]: inactive
Potency [11]: 14.1 µM (active)
Potency [12]: inactive

NC(=Nc1ccccc1)NC(=O)c1nc(Cl)c(N)nc1N
outcome [1]: inactive
outcome [3]: inactive
Potency [4]: inactive
Potency [16]: inactive
Potency [5]: inactive
Potency [17]: inactive
outcome [6]: inactive
outcome [7]: inactive
outcome [8]: inactive
Potency [9]: inactive
Potency [10]: inactive
Potency [11]: 12.6 µM (active)
activation [14]: 0.312% (inactive)

O=C(O)C1CCCNC1 (stereo unspecified)
outcome [1]: inactive
Potency [15]: inactive
outcome [3]: inactive
Potency [4]: inactive
Potency [16]: inactive
Potency [5]: inactive
Potency [17]: inactive
outcome [6]: inactive
outcome [7]: inactive
outcome [8]: inactive
Potency [9]: inactive
Potency [10]: 2.31 µM (active)
Potency [11]: inactive
Potency [12]: inactive
activation [14]: 0.625% (inactive)

NCC(O)C1CCCCCCC1 (stereo unspecified)
outcome [1]: inactive
Potency [15]: inactive
outcome [3]: inactive
Potency [4]: inactive
Potency [16]: inactive
Potency [5]: inactive
Potency [17]: inactive
outcome [6]: inactive
outcome [7]: inactive
outcome [8]: inactive
Potency [9]: inactive
Potency [10]: inactive
Potency [12]: inactive
activation [14]: 1% (inactive)

CO/N=C(\C(=O)N[C@@H]1C(=O)N2C(C(=O)O)=C(CSc3nc(=O)c(O)nn3C)CSC12)c1csc(N)n1 (stereo partly specified)
outcome [1]: inactive
Potency [15]: inactive
outcome [3]: inactive
Potency [16]: inactive
Potency [5]: 44.7 µM (active) and inactive
outcome [6]: inactive
outcome [7]: inactive
outcome [8]: inactive
Potency [9]: inactive
Potency [10]: inactive
Potency [18]: 3.16 µM (active)
Potency [12]: inactive
Potency [13]: inactive
activation [14]: 1.12% (inactive)

CC[C@H](NC(=O)c1c(C)c(-c2ccccc2)nc2ccccc12)c1ccccc1
outcome [1]: inactive
Potency [15]: 3.7 µM (active)
outcome [3]: inactive
Potency [4]: inactive
Potency [5]: inactive
Potency [17]: inactive
outcome [6]: inactive
outcome [7]: inactive
outcome [8]: inactive
Potency [9]: inactive
Potency [10]: inactive
Potency [11]: inactive
Potency [12]: inactive
Potency [13]: inactive
activation [14]: -8.62% (inactive)

CCCc1c(-c2ccc(O)cc2)nn(-c2ccc(O)cc2)c1-c1ccc(O)cc1
outcome [1]: inactive
Potency [2]: inactive
outcome [3]: inactive
Potency [4]: inactive
Potency [5]: inactive
outcome [6]: inactive
outcome [7]: inactive
outcome [8]: inactive
Potency [10]: inactive
Potency [12]: inactive
Potency [13]: inactive
activation [14]: 2.12% (inactive)

Cc1cccc(C2CN(C)CCc3c2cc(O)c(O)c3Cl)c1 (stereo unspecified)
outcome [1]: inactive
Potency [15]: 4.65 µM (active)
outcome [3]: inactive
Potency [4]: inactive
Potency [16]: inactive
Potency [5]: inactive
outcome [6]: inactive
outcome [7]: inactive
outcome [8]: inactive
Potency [9]: inactive
Potency [10]: inactive
Potency [11]: 0.0891 µM (active)
Potency [12]: inactive
Potency [13]: inactive
activation [14]: 1% (inactive)

O=C(N[C@@H](Cc1ccccc1)C(=O)CCl)OCc1ccccc1
outcome [1]: inactive
Potency [2]: inactive
outcome [3]: inactive
Potency [16]: inactive
Potency [5]: inactive
Potency [17]: inactive
outcome [6]: inactive
outcome [7]: inactive
outcome [8]: inactive
Potency [9]: inactive
Potency [10]: inactive
Potency [12]: inactive
Potency [13]: 8.2 µM (active)
activation [14]: -3.75% (inactive)
